Compounds with a hit are over-represented: about 7.6% of the library has one in this group of screens.
MCF10A rerep = induces DNA re-replication in MCF 10a normal breast cells. MCF 10A DNA re-replication, Hoechst nuclear intensity, 48 h. Potency, µM (doses to about 46.1 µM), without a hit: at the highest dose activity, positive = re-replication, hits mostly activators. 350,000 compounds, 2.9% hits. AID 624296; note: potency is the fitted concentration of half-maximal effect; % of control where 0% means no effect; nearly all actives have a fitted effect of over 50% in size
KB-V1 MDR tox = kills drug-selected multidrug resistant KB-V1 cells; KB-V1 MDR cells viability, CellTiter-Glo, 72 h; Potency, µM (doses to about 46.1 µM), hits mostly cytotoxic; 400,000 compounds, 3.4% hits; note: potency is the fitted concentration of half-maximal effect; % is set by controls: 0 for no effect and ±100 for the full control effect; nearly all actives have a fitted effect of over 60% in size
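Luminescent ATP read-out (CellTiter-Glo, 10 min) measures survival of drug-selected KB-V1 MDR cells after 72 h, 37 degrees C compound exposure. Medium: phenol-red-free DMEM, 10% FBS. Values from fitted concentration-response curves.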
SW480 rereplic = induces DNA re-replication in SW480 colon adenocarcinoma cells; SW480 DNA re-replication, Hoechst DNA content imaging, 48 h; Potency, µM (top dose mostly 46.1 µM), for the others: top-dose re-replication activation, hits mostly activators; 340,000 compounds, 1.8% hits; AID 624297; note: potency is the fitted concentration of half-maximal effect; % of control where 0% means no effect; nearly all actives have a fitted effect of over 55% in size
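Treated cells incubate 48 hr (37 C, 5% CO2), are stained 40 min with Hoechst, and nuclear fluorescence is enumerated; a rise in nuclei with high DNA signal marks re-replication.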
KCNH2 WT inh = KCNH2 (human, wildtype) channel inhibition. Q12809. U2OS, BacMam KCNH2, thallium flux FluxOr; hits give low values. activity change, % at 1.84 µM. 340,000 compounds, 0.37% hits. AID 720551;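 active = maximum activity change below -70%; inconclusive = maximum activity change between -70% and -50%; inactive = maximum activity change above -50%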; note: % is set by controls: 0 for no effect and ±100 for the full control effect
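U2OS cells transduced with wild-type KCNH2 virus are loaded with FluxOr dye for 45 min, and thallium flux is measured in kinetic reads before and after stimulation buffer. Rate constants are normalized to DMSO controls.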
KCNH2 3.1 block = blocks the human KCNH2 3.1 channel isoform | 340,000 compounds, 0.95% hits | activity change, % (tested at about 1.8 µM) | U2OS KCNH2 3.1, thallium flux FluxOr; hits give low values;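 active = maximum activity change below -70%; inconclusive = maximum activity change from -70% to -50%; inactive = maximum activity change above -50%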;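 note: thallium influx rate constant from kinetic fluorescence after stimulation buffer; % is set by controls: 0 for no effect and ±100 for the full control effect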
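U2OS cells transduced with KCNH2 3.1 mutant virus (1.77 x 10^8 /mL, 4 h), plated overnight at 37 C, loaded 45 min with FluxOr dye plus Red40 quencher. Thallium flux rate constant from kinetic reads after stimulation buffer, normalised to controls.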
KB-3-1 cytotox = KB-3-1 parental cell cytotoxicity; Potency, µM (highest dose often 46.1 µM), most hits filed as cytotoxic; 400,000 compounds, 1.4% hits; KB-3-1 viability, CellTiter-Glo ATP luminescence, 72 h; note: potency is the fitted concentration of half-maximal effect; % is set by controls: 0 for no effect and ±100 for the full control effect; nearly all actives have a fitted effect of over 60% in size
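Cytotoxicity measured as CellTiter-Glo luminescence after 72 h at 37 C. Compound titrations were pinned onto drug-naive KB-3-1 parental adenocarcinoma cells grown in DMEM with 10% FBS, and normalized data fitted to concentration-response curves.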
* hit, by the source's call; i = inactive; ? = inconclusive; · = no result given; ! = repeats disagree; [ ] = remark or other dose. Unless noted, calls come from the whole dose curve; as a rule, active = well fitted curve in the direction sought with a large enough effect; inconclusive = small, poorly fitted or top-dose-only effect, or another doubt; inactive = no such curve, though single readings can be large; an effect the other way counts as inactive or inconclusive.

SMILES | MCF10A rerep | KB-V1 MDR tox | SW480 rereplic | KCNH2 WT inh | KCNH2 3.1 block | KB-3-1 cytotox
COC(=O)C1=CN(Cc2ccc(OC)cc2)C=C(C(=O)OC)C1c1cc(OC)c(OC)c(OC)c1 | ? | i | -87% | 5 | -1 | i
CC(=O)Nc1cccc(-c2ccnc3c2CC(C(=O)Nc2ccc(F)c(Cl)c2)O3)c1 (centres undefined) | · | i | · | · | · | i
Cc1cc(-c2nn(-c3ccccc3F)cc2CN2CCC(O)CC2)c(C)s1 | 1% | i | -2% | -10 | 3 | i
CCOc1ccc(NC(=O)N2CCC(c3ccc(C)cc3)C2)cc1 (centres undefined) | 9% | 21µM* | -8% | -33 | -8 | i
CCc1ccc(NC(=S)N2CCC(NC(=O)c3ccccc3)CC2)cc1 | 18µM* | i | 0% | -6 | -33 | i
CCOC(=O)C1(CCOc2ccccc2)CCN(Cc2ccc(OCC)c(CO)c2)CC1 | ? | ? | 18% | -87* | -108* | i
COc1ccc(S(=O)(=O)N2CCc3ccccc32)cc1C(=O)Nc1ccc(NC(C)=O)cc1 | 23µM* | i | ? | -5 | -27 | i
CCCCCCCCN=C1NC(=O)CS1 | 3% | 13µM* | -12% | 17 | -1 | ?
O=C(NCc1ccccc1Cl)c1ccc(CS(=O)(=O)c2ccc(Br)cc2)o1 | · | i | · | · | · | i
COc1cc(OC)cc(C(=O)N[C@H](C(=O)N2CCc3ccccc32)C(C)C)c1 | ? | ? | ? | -20 | 16 | i
O=C(Cc1nc2ccccc2[nH]1)c1ccc(Cl)cc1 | ? | i | -1% | -13 | 0 | i
COCCCN(C(=O)c1ccco1)c1nc(-c2cc(OC)ccc2OC)cs1 | 24% | 1.8µM* | -2% | 4 | -8 | i
OCCN1CCN(CC(O)COc2ccc(C34CC5CC(CC(C5)C3)C4)cc2)CC1 (centres undefined) | 12µM* | i | ? | 4 | -1 | ?
COc1cccc(-c2cc(NC=O)c3ncc(-c4ccc(C(C)=O)cc4)n3c2)c1 | · | 18µM* | · | · | · | 5.2µM*
CCN(C(=O)COC(=O)/C=C/c1cccc(Br)c1)C1CCS(=O)(=O)C1 (centres undefined) | ? | i | ? | -25 | · | i
COC(=O)c1ccc(CSc2ccc3nnc(-c4ccc(OC)c(OC)c4)n3n2)o1 | -1% | 7.3µM* | -18% | 12 | 0 | i
COc1ccc(CCC(=O)NCC2CCCCC2)cc1OC | -1% | i | 2% | -2 | 26 | ?
O=C1/C(=C/c2cccnc2)CCC/C1=C\c1cccnc1 | 1.2µM* | 3.3µM* | 1.3µM* | 5 | -13 | ?
CCOC(=O)c1cc(S(=O)(=O)N2CCN(c3cc(C)ccc3C)CC2)[nH]n1 | · | i | · | · | · | i
Cc1cccc(NC(=O)c2ccc(N(Cc3ccccc3)S(C)(=O)=O)cc2)c1 | · | ? | · | · | · | i
CN1CCN(CCCNC(=O)c2ccc3c(=O)n(CCc4ccccc4)c(=O)[nH]c3c2)CC1 | 26% | i | 1.6µM* | 6 | -18 | i
CC(NC(=O)c1ccc(F)cc1)c1nc2ccccc2n1Cc1ccccc1F (centres undefined) | 1% | 2.1µM* | 26% | -17 | -18 | i
COc1ccc(CNC(=O)c2noc3c2CCCCC3)cc1 | 6% | i | -23% | -8 | -6 | i
O=c1c(Cl)c(Cl)cnn1-c1ccccc1 | 3.7µM* | i | 4.1µM* | 3 | -6 | 18µM*
O=C(NCC(=O)N1CCN(C(=O)c2ccccc2)CC1)c1ccc(Cl)cc1Cl | 5% | i | 3% | 12 | 3 | i
CCCCc1cc(=O)oc2cc(C)c3c(C)coc3c12 | · | i | · | · | · | i
CCCCCOC(=O)CSc1ncnc2c1sc1nc(N3CCOCC3)c3c(c12)CCCC3 | · | i | · | · | · | i
Fc1cccc(-c2cc3nc4c(c(NCc5ccco5)n3n2)CCCC4)c1 | 9% | i | 5% | -10 | -78* | i

From PubChem BioAssay
